Test results as given in PubChem BioAssay (EPA / NIEHS).
Records with an inconclusive call do not appear. Calls of active or inactive are those of the source. Rule for the calls: active = hit-call score of the fitted dose curve at least 0.9, where 1 is the maximum; inconclusive = response in the unintended direction; inactive = score below 0.9.

Assay: Tanguay_ZF_120hpf_AXIS_legacy: (Legacy) Oregon State University Tanguay Lab 120 Hour Post-fertilization zebrafish Assay for Body Axis Malformation (AID 2283635);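 for AC50: potency for an increased fraction of larvae scored with body axis malformation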
Experimental: Tanguay_ZF_120hpf_legacy is a whole embryo, multiplexed endpoint assay using zebrafish larvae exposed for 120 hours post fertilization on a 96-well plate.Tanguay_ZF_120hpf_AXIS_legacy is one of one assay component(s) measured or calculated from the Tanguay_ZF_120hpf_legacy assay. It is designed to make measurements of zebrafish development as detected with brightfield microscopy of developing zebrafish embryos.Data from the assay component Tanguay_ZF_120hpf_AXIS_legacy was analyzed into 1 assay endpoints. This assay endpoint, Tanguay_ZF_120hpf_AXIS_legacy, was analyzed in the positive analysis fitting direction relative to DMSO as the negative control and baseline of activity. Using a type of morphology reporter, gain-of-signal activity can be used to understand changes in developmentals as they relate to the whole embryo. To generalize the intended target to other relatable targets, this assay endpoint is annotated to the zebrafish development intended target family, where the subfamily is body axis morphogenesis.
Zebrafish husbandry: Tropical 5D wild-type adult zebrafish were housed in at an approximate density of 1000 per 100 gallon tank at the Sinnhuber Aquatic Research Laboratory, Oregon State University, Corvallis, OR. Each tank was kept at standard laboratory conditions of 28C on a 14-h light/10-h dark photoperiod in fish water consisting of reverse osmosis water supplemented with a commercially available salt (Instant Ocean). Spawning funnels were placed into the tanks the night prior, and embryos were collected and staged. To increase bioavailability, the chorion was enzymatically removed using pronase (63.6mg/ml, >/= 3.5U/mg, Sigma-Aldrich: P5147) at 4 hours post fertilization (hpf) using a custom automated dechorionator.Chemical exposures: Six hpf dechorionated embryos were placed 1 embryo per well in a 96-well plate prefilled with 90 ul of EM using automated embryo placement systems (AEPS). Ten microliters of each row of dilution plate 2 was added to 2 exposure plates. The final DMSO concentration used was 0.64% (vol/vol). Thirty-two embryos were also exposed to 5uM trimethyltin chloride (positive control). Plates were sealed to prevent evaporation and foil covered to reduce light exposure and kept in a 28C incubator. Embryos were statically exposed until 120 hpf. At 24 hpf, embryos were assessed for photomotor response using a custom photomotor response analysis tool (PRAT) and for developmental toxicity endpoints (MO24: mortality at 24 hpf, DP: developmental progression, SM: spontaneous movement, and NC: notochord distortion). At 120 hpf, locomotor activity was measured using Viewpoint Zebralab and assessed for 18 endpoints. Zebrafish acquisition and analysis program (ZAAP), a custom program designed to inventory, acquire, and manage zebrafish data, was used to collect developmental endpoints as either present or absent (i.e., binary responses were recorded). If mortality occurred for an embryo (at either 24 or 120 hpf), the non-mortality endpoints were not measured.

Compound	outcome	AC50
O=C(O)Cc1ccccc1Nc1c(Cl)cccc1Cl	inactive	
CCNc1cccc(C)c1	inactive	
Nc1ccc2c(c1)C(=O)c1ccccc1C2=O	inactive	
CCCCCCC(=O)OCC	inactive	
Nc1ccc(S(=O)(=O)c2ccc(N)cc2)cc1	inactive	
O=c1[nH]cc(F)c(=O)[nH]1	inactive	
O=[N+]([O-])C(CO)(CO)CO	inactive	
COc1cc(S(=O)(=O)O)c(C)cc1N=Nc1c(O)ccc2cc(S(=O)(=O)O)ccc12	inactive	
CCCCCCCC=O	inactive	
Cc1cc(=O)[nH]c(=S)[nH]1	inactive	
C[Si]1(C)O[Si](C)(C)O[Si](C)(C)O[Si](C)(C)O1	inactive	
NC(=O)Cn1c(=O)cc(CCN2CCN(c3nccc4sccc34)CC2)c2ccc(F)cc21	inactive	
Nc1ccccc1N	inactive	
NCCO	inactive	
CCCCN(CCCC)CCCC	inactive	
CCOC(=O)CCC(=O)OCC	inactive	
CCCCCCCCCCCCCO	inactive	
COc1ccc(S(=O)(=O)N2C(=O)[C@@](c3ccccc3OC)(N3C[C@H](O)C[C@H]3C(=O)N(C)C)c3cc(Cl)ccc32)c(OC)c1	inactive	
CC(=O)Oc1ccccc1C(=O)O	inactive	
Cc1ccc(C)c(O)c1C	inactive	

Compound	outcome	AC50
CC1(C)CC(N=C=O)CC(C)(CN=C=O)C1 (stereo not given)	inactive	
CNCc1cc(F)ccc1Oc1ccc(Cl)c(Cl)c1	inactive	
OC[C@@H](O)[C@@H](O)[C@H](O)[C@H](O)CO	inactive	
CCOC(=O)C(C)(C)Oc1ccc(Cl)cc1		63.8 µM (active)
CC(=O)OC/C=C(\C)CCC=C(C)C	inactive	
COC(=O)c1ccc(O)cc1	inactive	
CC(=O)OCCOCCOCCOC(C)=O	inactive	
CCCCCCOCCO	inactive	
Cc1cccc([N+](=O)[O-])c1C	inactive	
COc1ccc2c(c1)c(CC(=O)O)c(C)n2C(=O)c1ccc(Cl)cc1	inactive	
CN1CCN(Cc2cc(-c3ccc4[nH]c(=O)oc4c3)co2)[C@@H](c2ccc(F)cc2)C1	inactive	
CNC(=O)[C@H]1O[C@@H](n2cnc3c(NCc4cc(Cl)ccc4OCc4cc(C)no4)ncnc32)[C@H](O)[C@@H]1N	inactive	
CCCCCCCCCCC	inactive	
Cc1ccc2ncccc2c1	inactive	
COc1cc(-c2nc(NC(=O)c3cc4cc(C)cc(C)c4n3CC(=O)O)sc2CCC2CCCCC2)c(OC)cc1Cl	inactive	
CCCCCCCCCCO	inactive	
CC(C)(C)c1cc(O)c(C(C)(C)C)cc1O		25.7 µM (active)
COc1ccc(C)cc1N	inactive	
Cc1ccc(C(C)C)c(O)c1	inactive	
CCCCCC(=O)O	inactive	
